# Assays:
# Assay in all cases: SPOT peptide array binding signal intensity (averaged, normalized) (arbitrary units (background-subtracted, floor 0; scale differs between SH3 domains)); higher = stronger binding of the SH3 domain to the peptide
# [1] = target: CaNbp2
# How it was run: (§1)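 Cellulose membranes carried synthetic 15-mer peptides with cysteines swapped for serines. These were incubated overnight at 4°C with 10 μg/ml of GST-fused SH3 domains from four yeast species in TBS-based blocking buffer. Binding signal, detected with anti-GST antibody and quantified in Genespotter, is the normalized, background-subtracted spot intensity averaged over replicates, in arbitrary units specific to each domain.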
# [2] = target: CaRvs167
# How it was run: as §1
# [3] = target: CaRvs167-3
# How it was run: as §1
# [4] = target: CaSho1
# How it was run: as §1
# [5] = target: CaSla1-D1-D2
# How it was run: as §1
# [6] = target: CaSla1-D3
# How it was run: as §1
# [7] = target: ScAbp1
# How it was run: as §1
# [8] = target: ScBbc1
# How it was run: as §1
# [9] = target: ScBem1-D1
# How it was run: as §1
# [10] = target: ScBzz1-D1
# How it was run: as §1
# [11] = target: ScBzz1-D2
# How it was run: as §1
# [12] = target: ScCyk3
# How it was run: as §1
# [13] = target: ScFus1
# How it was run: as §1
# [14] = target: ScHof1
# How it was run: as §1
# [15] = target: ScHse1
# How it was run: as §1
# [16] = target: ScLsb1
# How it was run: as §1
# [17] = target: ScLsb2
# How it was run: as §1
# [18] = target: ScLsb3
# How it was run: as §1
# [19] = target: ScLsb4
# How it was run: as §1
# [20] = target: ScMyo3
# How it was run: as §1
# [21] = target: ScMyo5
# How it was run: as §1
# [22] = target: ScNbp2
# How it was run: as §1
# [23] = target: ScPex13
# How it was run: as §1
# [24] = target: ScRvs167
# How it was run: as §1
# [25] = target: ScSho1
# How it was run: as §1
# [26] = target: ScSla1-D1-D2
# How it was run: as §1
# [27] = target: ScSla1-D3
# How it was run: as §1
# [28] = target: SpAbp1-D1
# How it was run: as §1
# [29] = target: SpBbc1
# How it was run: as §1
# [30] = target: SpBzz1-D1
# How it was run: as §1
# [31] = target: SpBzz1-D2
# How it was run: as §1
# [32] = target: SpCyk3
# How it was run: as §1
# [33] = target: SpHof1
# How it was run: as §1
# [34] = target: SpHof1-2
# How it was run: as §1
# [35] = target: SpHof1-3
# How it was run: as §1
# [36] = target: SpHse1
# How it was run: as §1
# [37] = target: SpLsb1
# How it was run: as §1
# [38] = target: SpLsb4
# How it was run: as §1
# [39] = target: SpMyo1
# How it was run: as §1
# [40] = target: SpNbp2
# How it was run: as §1
# [41] = target: SpPex13
# How it was run: as §1
# [42] = target: SpRvs167
# How it was run: as §1
# [43] = target: SpSla1-D1-D2
# How it was run: as §1
# [44] = target: SpSla1-D3
# How it was run: as §1
# [45] = target: AgAbp1
# How it was run: as §1
# [46] = target: AgBbc1
# How it was run: as §1
# [47] = target: AgBem1-D1
# How it was run: as §1
# [48] = target: AgBzz1-D1
# How it was run: as §1
# [49] = target: AgBzz1-D2
# How it was run: as §1
# [50] = target: AgCyk3
# How it was run: as §1
# [51] = target: AgFus1
# How it was run: as §1
# [52] = target: AgHof1
# How it was run: as §1
# [53] = target: AgHse1
# How it was run: as §1
# [54] = target: AgLsb1
# How it was run: as §1
# [55] = target: AgLsb4
# How it was run: as §1
# [56] = target: AgMyo5
# How it was run: as §1
# [57] = target: AgNbp2
# How it was run: as §1
# [58] = target: AgRvs167
# How it was run: as §1
# [59] = target: AgSho1
# How it was run: as §1
# [60] = target: AgSla1-D1-D2
# How it was run: as §1
# [61] = target: AgSla1-D3
# How it was run: as §1
# [62] = target: CaAbp1-D1
# How it was run: as §1
# [63] = target: CaAbp1-D2
# How it was run: as §1
# [64] = target: CaBbc1
# How it was run: as §1
# [65] = target: CaBem1-D1
# How it was run: as §1
# [66] = target: CaBzz1-D1
# How it was run: as §1
# [67] = target: CaBzz1-D2
# How it was run: as §1
# [68] = target: CaCyk3
# How it was run: as §1
# [69] = target: CaFus1
# How it was run: as §1
# [70] = target: CaHof1
# How it was run: as §1
# [71] = target: CaHse1
# How it was run: as §1
# [72] = target: CaLsb1
# How it was run: as §1
# [73] = target: CaLsb4
# How it was run: as §1
# [74] = target: CaMyo5
# How it was run: as §1
binder,measurement,setting,value
ALFRLSFFFPLDPAY,SPOT peptide array binding signal intensity,[1],1460
same,SPOT peptide array binding signal intensity,[2],578
same,SPOT peptide array binding signal intensity,[3],964
same,SPOT peptide array binding signal intensity,[4],2260
same,SPOT peptide array binding signal intensity,[5],131
same,SPOT peptide array binding signal intensity,[6],848
same,SPOT peptide array binding signal intensity,[7],81.5
same,SPOT peptide array binding signal intensity,[8],9.5
same,SPOT peptide array binding signal intensity,[9],110
same,SPOT peptide array binding signal intensity,[10],218
same,SPOT peptide array binding signal intensity,[11],531
same,SPOT peptide array binding signal intensity,[12],246
same,SPOT peptide array binding signal intensity,[13],3920
same,SPOT peptide array binding signal intensity,[14],2.5
same,SPOT peptide array binding signal intensity,[15],4160
same,SPOT peptide array binding signal intensity,[16],70.2
same,SPOT peptide array binding signal intensity,[17],24
same,SPOT peptide array binding signal intensity,[18],674
same,SPOT peptide array binding signal intensity,[19],104
same,SPOT peptide array binding signal intensity,[20],35
same,SPOT peptide array binding signal intensity,[21],62.8
same,SPOT peptide array binding signal intensity,[22],802
same,SPOT peptide array binding signal intensity,[23],116
same,SPOT peptide array binding signal intensity,[24],91.7
same,SPOT peptide array binding signal intensity,[25],2780
same,SPOT peptide array binding signal intensity,[26],120
same,SPOT peptide array binding signal intensity,[27],426
same,SPOT peptide array binding signal intensity,[28],303
same,SPOT peptide array binding signal intensity,[29],57.2
same,SPOT peptide array binding signal intensity,[30],838
same,SPOT peptide array binding signal intensity,[31],6.5
same,SPOT peptide array binding signal intensity,[32],55
same,SPOT peptide array binding signal intensity,[33],844
same,SPOT peptide array binding signal intensity,[34],230
same,SPOT peptide array binding signal intensity,[35],1850
same,SPOT peptide array binding signal intensity,[36],2380
same,SPOT peptide array binding signal intensity,[37],15.5
same,SPOT peptide array binding signal intensity,[38],463
same,SPOT peptide array binding signal intensity,[39],91
same,SPOT peptide array binding signal intensity,[40],2350
same,SPOT peptide array binding signal intensity,[41],565
same,SPOT peptide array binding signal intensity,[42],131
same,SPOT peptide array binding signal intensity,[43],8
same,SPOT peptide array binding signal intensity,[44],192
RRASLFPRDPKRLRP,SPOT peptide array binding signal intensity,[45],89.5
same,SPOT peptide array binding signal intensity,[46],87.5
same,SPOT peptide array binding signal intensity,[47],169
same,SPOT peptide array binding signal intensity,[48],87
same,SPOT peptide array binding signal intensity,[49],49
same,SPOT peptide array binding signal intensity,[50],3
same,SPOT peptide array binding signal intensity,[51],223
same,SPOT peptide array binding signal intensity,[52],22.2
same,SPOT peptide array binding signal intensity,[53],1070
same,SPOT peptide array binding signal intensity,[54],1
same,SPOT peptide array binding signal intensity,[55],112
same,SPOT peptide array binding signal intensity,[56],2.5
same,SPOT peptide array binding signal intensity,[57],107
same,SPOT peptide array binding signal intensity,[58],0.5
same,SPOT peptide array binding signal intensity,[59],67.5
same,SPOT peptide array binding signal intensity,[60],116
same,SPOT peptide array binding signal intensity,[61],7.5
same,SPOT peptide array binding signal intensity,[62],520
same,SPOT peptide array binding signal intensity,[63],362
same,SPOT peptide array binding signal intensity,[64],304
same,SPOT peptide array binding signal intensity,[65],83
same,SPOT peptide array binding signal intensity,[66],131
same,SPOT peptide array binding signal intensity,[67],128
same,SPOT peptide array binding signal intensity,[68],39
same,SPOT peptide array binding signal intensity,[69],724
same,SPOT peptide array binding signal intensity,[70],1.5
same,SPOT peptide array binding signal intensity,[71],13.2
same,SPOT peptide array binding signal intensity,[72],0.25
same,SPOT peptide array binding signal intensity,[73],58.5
same,SPOT peptide array binding signal intensity,[74],4.5
same,SPOT peptide array binding signal intensity,[1],464
same,SPOT peptide array binding signal intensity,[2],8.67
same,SPOT peptide array binding signal intensity,[3],80.2
same,SPOT peptide array binding signal intensity,[4],430
same,SPOT peptide array binding signal intensity,[5],87.5
same,SPOT peptide array binding signal intensity,[6],≤ 0
same,SPOT peptide array binding signal intensity,[7],284
same,SPOT peptide array binding signal intensity,[8],18.2
same,SPOT peptide array binding signal intensity,[9],173
same,SPOT peptide array binding signal intensity,[10],30.5
same,SPOT peptide array binding signal intensity,[11],104
same,SPOT peptide array binding signal intensity,[12],108
same,SPOT peptide array binding signal intensity,[13],282
same,SPOT peptide array binding signal intensity,[14],4
same,SPOT peptide array binding signal intensity,[15],1890
same,SPOT peptide array binding signal intensity,[16],14.5
same,SPOT peptide array binding signal intensity,[17],1
same,SPOT peptide array binding signal intensity,[18],248
same,SPOT peptide array binding signal intensity,[19],4.5
same,SPOT peptide array binding signal intensity,[20],0.5
same,SPOT peptide array binding signal intensity,[21],2
same,SPOT peptide array binding signal intensity,[22],308
same,SPOT peptide array binding signal intensity,[23],≤ 0
same,SPOT peptide array binding signal intensity,[24],16.3
same,SPOT peptide array binding signal intensity,[25],992
same,SPOT peptide array binding signal intensity,[26],1000
same,SPOT peptide array binding signal intensity,[27],20
same,SPOT peptide array binding signal intensity,[28],152
same,SPOT peptide array binding signal intensity,[29],7
same,SPOT peptide array binding signal intensity,[30],609
same,SPOT peptide array binding signal intensity,[31],≤ 0
same,SPOT peptide array binding signal intensity,[32],1
same,SPOT peptide array binding signal intensity,[33],184
same,SPOT peptide array binding signal intensity,[34],44.5
same,SPOT peptide array binding signal intensity,[35],352
same,SPOT peptide array binding signal intensity,[36],420
same,SPOT peptide array binding signal intensity,[37],4.25
same,SPOT peptide array binding signal intensity,[38],98
same,SPOT peptide array binding signal intensity,[39],2
same,SPOT peptide array binding signal intensity,[40],348
same,SPOT peptide array binding signal intensity,[41],17
same,SPOT peptide array binding signal intensity,[42],11.3
same,SPOT peptide array binding signal intensity,[43],≤ 0
same,SPOT peptide array binding signal intensity,[44],19

# From the supplement of paper PMC4466140
